Screening data (PubChem BioAssay)
VP16 counter = inhibits Gal4-VP16 luciferase reporter, ROR gamma counter-screen; Drosophila S2 Gal4-VP16 UAS-luciferase, luminescence, 20 h; Potency, µM (highest dose often 53.6 µM), for inactives: top-dose activity, negative = inhibition, most hits filed as inhibitors; hit rate 3.5% among 310,000;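 further: Gal4-VP16 expression switched on by copper sulfate through the metallothionein promoter; potency means the concentration at half of the fitted maximal effect; nearly all actives have a fitted effect of over 50% in size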
ELG1 repair inh = ELG1-dependent DNA repair inhibition. Potency, µM (series often up to 46.1 µM), for inactives: at the highest dose activity change, negative = inhibition, actives largely listed as inhibitors. HEK293T ELG1-luciferase reporter, luminescence, 16 h; DNA damage induced by 5-fluorouridine. hit rate 2.3% among 330,000; further: potency means the concentration at half of the fitted maximal effect; nearly all actives have a fitted effect of over 55% in size
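Overnight (16 hr) co-exposure of 2,000 cells/well to 5-fluorouridine and compound at 37 °C preceded detection. Luciferase was quantified via ONE-Glo luminescence; loss of signal denotes inhibition.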
RORg inh = inhibitors of mouse ROR gamma transcriptional activity; Potency, µM (highest dose often 53.6 µM), inactives show at the highest dose activity change, negative = inhibition, actives largely listed as inhibitors; AID 2551; hit rate 5.4% among 310,000; P51450; Drosophila S2 Gal4-RORgamma UAS-luciferase reporter, 20 h; further: potency means the concentration at half of the fitted maximal effect; nearly all actives have a fitted effect of over 60% in size
Target sequence (P51450 whole entry, looked up, the tested form may be a part): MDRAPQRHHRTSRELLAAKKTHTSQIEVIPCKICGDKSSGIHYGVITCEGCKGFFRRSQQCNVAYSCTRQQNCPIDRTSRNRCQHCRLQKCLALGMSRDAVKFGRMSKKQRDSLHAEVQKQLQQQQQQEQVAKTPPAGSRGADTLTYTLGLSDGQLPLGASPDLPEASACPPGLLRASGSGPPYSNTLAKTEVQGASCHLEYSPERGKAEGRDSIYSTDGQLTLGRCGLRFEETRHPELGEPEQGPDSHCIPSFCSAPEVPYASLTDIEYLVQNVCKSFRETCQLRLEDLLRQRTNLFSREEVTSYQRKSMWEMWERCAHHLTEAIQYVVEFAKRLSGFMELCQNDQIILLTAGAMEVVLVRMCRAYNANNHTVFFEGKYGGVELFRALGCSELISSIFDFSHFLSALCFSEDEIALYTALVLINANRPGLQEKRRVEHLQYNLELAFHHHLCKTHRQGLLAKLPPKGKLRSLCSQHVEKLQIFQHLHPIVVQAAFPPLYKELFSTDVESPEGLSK
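Using a luciferase readout, inhibitors were identified by reduced reporter activity in Drosophila cells coexpressing a copper-inducible Gal4–ROR gamma fusion and UAS-driven Photinus luciferase, incubated 20 hr after 700 uM copper sulfate.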
TDP1 cell noCPT = qHTS for Inhibitors of human tyrosyl-DNA phosphodiesterase 1 (TDP1): qHTS in cells in absence of CPT. DT40 Tdp1-/- hTDP1 cells, no CPT, ATP luminescence, 48 h. Potency, µM (titrated, usually from 46.2 µM), inactives show at the top dose activity change, negative = growth inhibition, most hits filed as inhibitors. hit rate 15% among 420,000. AID 686978, 2013; further: potency means the concentration at half of the fitted maximal effect; nearly all actives have a fitted effect of over 55% in size
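DT40 Tdp1-/-;hTDP1 cells, no CPT (DMSO vehicle only), 400 cells/well; compounds pin-transferred; ≥48 hr, 37 °C; CellTiter-Glo 30 min RT dark, luminescence read.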
DT40 TDP1 CPT = DT40-hTDP1 cell growth loss with CPT. chicken DT40 Tdp1-/-;hTDP1 cells + 20 nM CPT, ATP luminescence, 48 h. Potency, µM (titrated, usually from 46.2 µM), without a hit: top-dose activity change, negative = growth inhibition, most hits filed as inhibitors. hit rate 12% among 420,000. AID 686979; further: potency means the concentration at half of the fitted maximal effect; nearly all actives have a fitted effect of over 55% in size
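Chicken DT40 Tdp1-/- cells complemented with human TDP1, 400 cells/well, exposed to compounds plus 20 nM camptothecin for at least 48 h at 37 C; viability read as ATP content by CellTiter-Glo luminescence.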
IL-1B inflam inh = inhibitors of inflammasome signaling (IL-1 beta secretion); THP-1 LPS/ATP IL-1B secretion, AlphaLISA, 16 h; stronger effect = lower value; activity change, % at 57.5 µM; hit rate 4.7% among 360,000; AID 743279; in the data active means activity change below about -50%; inconclusive means mostly about -30% to -49%
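Secreted IL-1B measured by AlphaLISA bead assay after 16 h compound exposure of THP-1 cells; compounds (final up to 57.5 uM) added 1 h before LPS (250 ng/mL) and ATP (1.25 mM) stimulation; lower signal means less secretion.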
Starred values were filed as active, the others as inactive; ? = inconclusive; · = no result shown; [ ] = dose if it differs, or a comment. This is a sample that favours compounds with a hit; in the whole collection about 21% have one here. Unless noted, the call rests on the fitted dose curve; in most records, active means well fitted curve in the direction sought with a large enough effect; inconclusive means small, poorly fitted or top-dose-only effect, or another doubt; inactive means no such curve, though single readings can be large; an effect the other way counts as inactive or inconclusive. On the % scale 0 is the no-effect control and ±100 the full control effect.

SMILES	VP16 counter	ELG1 repair inh	RORg inh	TDP1 cell noCPT	DT40 TDP1 CPT	IL-1B inflam inh
Clc1ccc(CCNC(c2ccc(Cl)cc2)c2nnc(-c3ccccc3)o2)cc1 (stereo not given)	·	·	·	23µM*	?	·
CCOCCCNS(=O)(=O)c1ccc(NC(=O)N2c3ccccc3Sc3ccccc32)cc1	2%	-15%	-26%	?	23µM*	?
O=C(CSc1ccc2ccccc2n1)Nc1ccc(N2CCOCC2)cc1	?	-18%	29%	-12%	22%	18
CCn1c(-c2cccc(OC)c2)nc2cc(NC(C)=O)cc(C(=O)N3CCCC(C(C)=O)C3)c21 (stereo not given)	·	·	·	-7%	16%	·
O=C(COC(=O)c1cccc(S(=O)(=O)N2CCCCC2)c1)NCc1cccc(Cl)c1	·	·	·	1%	0%	-2
CN1/C(=C\C(=O)Nc2ccc(Cl)cc2)C(C)(C)c2ccccc21	?	0%	?	?	?	-58*
CCO[C@@H]1OC(C(=O)NCc2nc3ccccc3[nH]2)=C[C@H](C(C)(C)C)[C@H]1CCCO	·	·	·	1.2µM*	1.3µM*	34
Cc1ccc(-c2nn3c(C)nnc3c3ccccc23)cc1S(=O)(=O)NCc1ccco1	-18%	?	25%	?	15µM*	?
O=C(NNc1nc(-c2ccccc2)cs1)c1ccccc1	4µM*	?	5µM*	21µM*	?	-14
Nc1sccc1C(=O)NCc1ccccc1	·	·	·	15µM*	-116%	7
Cc1ccc(CNc2nc3c(S(=O)(=O)c4ccc(C)c(C)c4)nnn3c3ccc(Cl)cc23)cc1	·	·	·	?	-25%	·
O=C(NCc1cccs1)C1CCCN1C(=O)Nc1ccccc1[N+](=O)[O-] (stereo not given)	-3%	0%	?	-13%	6%	11
COc1ccc(NS(=O)(=O)c2cccc(C(=O)O)c2)cc1	-8%	1%	-12%	-3%	3%	-28
CCS(=O)(=O)N1CCc2cc(C(=O)Nc3cc([N+](=O)[O-])ccc3C)ccc21	·	·	·	-23%	?	·
COc1ccc(S(=O)(=O)Nc2ccc3c(c2)CCC3)cc1	-12%	?	31%	?	?	-187*
COc1cccc(NC2=C(NCCO)C(=O)c3ccccc3C2=O)c1	1%	?	-34%	?	?	-74*
CCOC(=O)c1cc(-c2ccc(C)cc2)n(CC(=O)NC2CCCCCC2)c1C	·	·	·	?	23µM*	·
Cc1ccc(Nc2nnc(SCc3cc(=O)n4cc(C)ccc4n3)s2)cc1	-6%	?	39%	-9%	?	19
Cc1c(C(=O)N(C)C)sc2c1c(=O)n(-c1ccc(Cl)cc1)c(=O)n2CC(=O)C(C)(C)C	·	·	·	?	-19%	·
COCCNc1nc(-c2ccccc2CO)c2sc(-c3ccccc3)cc2n1	·	·	·	1.8µM*	1.3µM*	20
COc1cc(-c2nc(Cn3nnc(C(=O)Nc4ccccc4C)c3C)c(C)o2)cc(OC)c1OC	·	·	·	?	-27%	·
O=C(/C=C/NNC(=O)c1ccccc1)c1ccc([N+](=O)[O-])cc1	-6%	?	0%	9.2µM*	6.5µM*	129
O=c1ccc(=O)n(CCc2ccccn2)[nH]1	·	·	·	-17%	-13%	0
Nc1nc(NCCCN2CCOCC2)nc(Nc2cccc(Cl)c2)c1[N+](=O)[O-]	-21%	?	-6%	?	?	-92*
CC1C/C(=N\NC(=S)NCc2ccccc2)CC(C)(C)C1 (stereo not given)	2.8µM*	-14%	1.3µM*	26µM*	?	22
SMILES	VP16 counter	ELG1 repair inh	RORg inh	TDP1 cell noCPT	DT40 TDP1 CPT	IL-1B inflam inh
COc1ccc(CN2CCN(C(=O)CCC(=O)c3ccc(C)s3)CC2)cc1OC	·	?	·	?	-29%	37
O=C(CC1(O)C(=O)N(C/C=C/c2ccccc2)c2ccccc21)c1ccccn1 (stereo not given)	7%	2%	-9%	0.89µM*	1.3µM*	34
COc1ccc(OC(C)C(=O)NC2CCCCCCC2)cc1 (stereo not given)	·	·	·	-8%	-25%	-10
CC1CCCCC1NC(=O)CCCn1c(=S)[nH]c2ccccc2c1=O (stereo not given)	12%	-18%	?	-21%	-18%	11
CC(C)c1c(C(=O)NCc2cccnc2)cnn1-c1nccc(-c2cccs2)n1	·	·	·	?	24%[9.04 µM]	·
CCOCCC(=O)Nc1ccc2c(c1)c(=O)n(C)n2C/C=C/c1ccccc1	·	·	·	3.3µM*	4.6µM*	72
CCN(CC)CCNC(=O)c1ccc(NC(=O)C2CC(=O)N(CCc3ccc(OC)c(OC)c3)C2)cc1 (stereo not given)	·	8%	·	2%	-1%	45
COc1cccc(CN2C(=O)NC(C)(C3CCN(Cc4cnn(C)c4C)CC3)C2=O)c1OC (stereo not given)	·	·	·	0%	4%	·
COc1ccc(OC)c(N=C2C(=O)Nc3ccccc32)c1	-1%	-3%	?	-1%	-6%	9
COc1cccc(NC(=O)CSc2ncc3c(n2)-c2ccc(Cl)cc2N(C)S3(=O)=O)c1	·	·	·	-30%	-16%	·
CC(C)(C)OC(=O)N(CCc1ccccc1)Cc1ccccc1OCc1cccc(NC(=O)C2CC2)c1	·	·	·	?	?	-8
O=C(CNC(=O)c1ccccc1)Sc1ccccc1	·	·	·	18µM*	?	-29
O=C(CN1C(=O)C(c2ccc(F)cc2)=NC12CCCC2)Nc1ccc(F)cc1	?	?	-16%	5.8µM*	8.2µM*	-20
Cc1nc(NC(=O)CSc2nnc(C3CC3)n2C)sc1C	-13%	?	26%	-8%	9%	4
Cn1nc(CC(=O)NC2CCCCCCCCCCC2)c2ccccc2c1=O	-8%	-3%	11%	18µM*	18µM*	18
